# In PubChem BioAssay (NCI):
# The panel holds about 83,000 compounds, 20% with a hit somewhere; the sample as a whole holds those more often.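 Growth was measured after 48 h exposure to one concentration of compound in 96-well plates. Values under 10 count as active.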 Unmarked numbers belong to inactive results. Active and inactive are the calls of the source.
# Tests used:
# Assay in all cases: NCI-60 one-dose screen, 48 h (100 = growth as untreated, 0 = no growth, -100 = all killed)
# Details in all cases: 10 µM unless noted
# NCI-H23 lung = system: NCI-H23 lung
# NCI-H226 lung = system: NCI-H226 lung
# NCI-H322M lung = system: NCI-H322M lung
# HOP-62 NSCLC = system: HOP-62 NSCLC
# NCI-H460 lung = system: NCI-H460 lung
# NCI-H522 lung = system: NCI-H522 lung
# A549/ATCC NSCLC = system: A549/ATCC NSCLC
# 786-0 renal = system: 786-0 renal
# COLO 205 colon = system: COLO 205 colon
# HOP-92 NSCLC = system: HOP-92 NSCLC
SMILES,growth (NCI-H23 lung),growth (NCI-H226 lung),growth (NCI-H322M lung),growth (HOP-62 NSCLC),growth (NCI-H460 lung),growth (NCI-H522 lung),growth (A549/ATCC NSCLC),growth (786-0 renal),growth (COLO 205 colon),growth (HOP-92 NSCLC) [%]
Oc1c(CN2CCCC2)cc(COCc2ccc(Br)cc2)c2cccnc12,20.7%,-0.576% (active),-5.34% (active),-4.92% (active),-21.8% (active),-45% (active),4.92% (active),-8.02% (active),39.1%,
COc1ccc(C2c3ccc4ccccc4c3Oc3nc(C)[nH]c(=O)c32)cc1 (centres undefined),92%,92.4%,101%,89%,99.4%,77%,109%,107%,110%,
O=C(Nc1ccc(Cl)cc1)Nc1ccc(Cl)c(C(F)(F)F)c1,-15.5% (active),2.69% (active),17.1%,11.3%,0.218% (active),3.9% (active),13.3%,15.1%,-73.8% (active),
CN(C)CC1C(=O)O[C@H]2[C@H]1CC/C(COC(=O)c1cc3ccccc3[nH]1)=C\CC[C@@]1(C)O[C@@H]21 (some centres undefined),18.5%,23.8%,86.7%,43.4%,17.6%,,11.5%,-81.6% (active),-63.9% (active),
CN(C)c1ccc(-c2cc(-c3ccc(Nc4nc(Nc5ccc(Cl)cc5)nc(Nc5ccc(Cl)cc5)n4)cc3)no2)cc1,45%,87.1%,65.2%,63.6%,27.1%,55.9%,23.1%,36.9%,0.291% (active),
COC(=O)c1c2c(c(C)[n+]([O-])c1C)C(=O)C(NCc1ccc(F)cc1)=CC2=O,31%,81.6%,15.9%,48.2%,11.5%,-11.6% (active),4.34% (active),48.7%,-49.8% (active),
COc1ccc2nc(NNC(=O)c3cnccn3)c3cccn3c2c1,-24.3% (active),14.9%,8.34% (active),7.91% (active),-2.09% (active),-2.64% (active),9.52% (active),-12% (active),-27% (active),
N#CCN1C(=O)C2C3=C(CCCC3)SC2N=C1CN1CCCC1 (centres undefined),97.9%,87.5%,91.2%,89.6%,117%,92.5%,93.1%,92%,122%,
CC(=O)O[C@]1(C(C)=O)CCC2C3C[C@H](C)C4=CC(=O)CC[C@]4(C)C3CC[C@@]21C (some centres undefined),96.2%,73.6%,95.7%,94.6%,103%,74.8%,73.3%,97.4%,104%,
COc1cc2nc(Cl)nc(Nc3ccc(S(=O)(=O)Nc4nccs4)cc3)c2cc1OC,101%,91.9%,102%,92%,106%,91.3%,,101%,110%,
COc1cccc(-c2nn(-c3ccccc3)cc2-c2ccnc(NCCCNC(=O)c3cccc(C(F)(F)F)c3)c2)c1,27.3%,13.3%,75.3%,48.3%,23.4%,0.301% (active),8.6% (active),29.8%,9.99% (active),
CC(=O)C(C)Cc1cc2c(cc1C)C(C)(C)CCC2(C)C (centres undefined),95.3%,99.5%,97.8%,82.4%,107%,85.3%,79.2%,95.2%,105%,
Cn1cc(-c2csc(-c3cccc(F)c3)n2)c2cccnc21,-62.7% [100 µM] (active),-14.4% [100 µM] (active),-22% [100 µM] (active),-69.2% [100 µM] (active),-59.6% [100 µM] (active),-27.6% [100 µM] (active),1% [100 µM] (active),-81.6% [100 µM] (active),-66.5% [100 µM] (active),
N#CC1=C(NC=O)Oc2c(ccc3ccccc23)C1c1ccccc1 (centres undefined),38.5%,62.6%,75.4%,21.1%,19.9%,,36.3%,22%,96.4%,
Cc1cc(NCCCCNc2ccnc3cc(Cl)ccc23)nc(Nc2ccc(C(=O)N3CCCCC3)cc2)n1,41.3%,98.6%,22.9%,21.2%,6.46% (active),-42.2% (active),13.1%,-87.6% (active),-67.8% (active),
Clc1cccc(Cl)c1/C=C/c1cc(/C=C/c2c(Cl)cccc2Cl)[nH]n1,43.6%,30.6%,38.2%,49.7%,,-9.35% (active),38.7%,23.1%,17.7%,102
COc1cccc(-c2nn(-c3ccccc3)cc2-c2ccnc(NCCCNC(=O)c3ccc(F)cc3)c2)c1,53.1%,60.1%,80.8%,35.6%,45.8%,51.8%,30.5%,38.2%,31.7%,
N#Cc1nc(C#N)c(Sc2ccccc2)c(Sc2ccccc2)c1Sc1ccccc1,-42.1% (active),3.05% (active),23.9%,-46% (active),-44.7% (active),-67.2% (active),3.65% (active),-55.9% (active),-88.2% (active),
S=C(Cc1ccc2c(c1)CCCC2)N1CCOCC1,98.4%,110%,94.8%,89.8%,,81.3%,93.2%,101%,106%,121
COc1nc(N(C)O)nc(N(C)O)n1,43.9%,49.3%,37.7%,26.6%,8.71% (active),,33.7%,8.76% (active),19.6%,
N=C1C(c2nc(-c3ccc(Br)cc3)cs2)=C(O)CN1CC1CCCO1 (centres undefined),88.8%,103%,103%,18.5%,60.2%,99.6%,,61.7%,90.8%,
Cc1ccc(C(=O)C2=C(O)C(=O)N(Cc3cccnc3)C2c2ccccc2F)o1 (centres undefined),97.9%,96.5%,108%,91.6%,107%,106%,87.3%,86.2%,108%,
COC(=O)[C@]12CC[C@@H](C)[C@H](C)[C@@H]1C1=CC[C@@H]3[C@@]4(C)C(C=O)=C[C@@](C)(COC(=O)c5ccco5)[C@@H]4C(=O)C[C@@]3(C)[C@]1(C)CC2,26.3%,22.5%,69.6%,31.6%,18.1%,10.7%,10.1%,43.4%,-59.5% (active),
CN(C)CCC=C1c2ccccc2C(C)(C)c2ccccc21,65.8%,122%,99.1%,64.5%,85.6%,76.5%,88.9%,67.4%,68.7%,
O=C1CC(N2C(=O)/C(=C/C(Cl)=C\c3ccc([N+](=O)[O-])cc3)SC2=S)C(=O)N1c1ccc(O)cc1 (centres undefined),-41.7% (active),-64% (active),12.2%,5.91% (active),0.922% (active),-24.1% (active),15.6%,-3.2% (active),-42.9% (active),
CCOC(=O)c1c2ncccc2n2c(=O)n(-c3ccccc3C)nnc12,93.6%,97.4%,89.3%,78.6%,95%,,,98%,108%,128
C#CCOc1nc(C)cc(C)c1C#N,95.6%,97%,105%,92.2%,102%,89.3%,97.7%,99.6%,111%,
COc1cc2c(cc1-c1c(C)noc1C)ncc1nc(C3CCC(F)(F)CC3)n(C3CCC(OC(F)F)CC3)c12 (centres undefined),68.3%,66.7%,47.7%,37.1%,,12.5%,64.1%,53.4%,28.4%,12.9
Cc1ccc(Nc2nc(N)nc(CSCC(=O)NN)n2)cc1,98.8%,97.8%,100%,101%,,96.7%,107%,100%,110%,95.6
Cc1cc(NCc2cc(Nc3ccnc4cc(Cl)ccc34)ccc2F)nc(N2CCSCC2)n1,26.9%,84.6%,43.2%,-41.6% (active),,-23.6% (active),39%,15.5%,-38.5% (active),37.7
